Source: PubChem BioAssay (Tox21)
Where “and” joins values, the source holds several entries; their conditions need not be identical. Identical values can stand only once. Records with an inconclusive call do not appear. Calls of active or inactive are those of the source. Unless noted, calls come from the whole dose curve; as a rule, active = well fitted curve in the direction sought with a large enough effect in the repeat runs; inconclusive = weak or mixed curves; inactive = no such curve, though single readings can be large; an effect the other way counts as inactive or inconclusive.

Columns and labels:
[1] = qHTS assay for small molecule agonists of the p53 signaling pathway (AID 651631; calls by dose curve; note: nearly all actives have a fitted effect of over 15% in size; note: potency is the fitted concentration of half-maximal effect)
Procedure, shortened: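 Agonist mode screen using a stably integrated beta-lactamase gene under p53 response elements in HCT-116 cells. Compound exposure lasts 16 h at 37 °C; fluorescence intensity is measured following 2 h FRET substrate loading.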

[2] = qHTS assay for small molecules that induce genotoxicity in human embryonic kidney cells expressing luciferase-tagged ATAD5 (AID 651632); note: nearly all actives have a fitted effect of over 15% in size; note: potency is the fitted concentration of half-maximal effect
Procedure, shortened: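 Luminescence read-out: after 16 hr compound exposure at 37C, ATAD5-luciferase HEK293T cells received Amplite, 30 min RT, then CCD imaging. A rise in signal marks genotoxic stress.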

[3] = qHTS assay for small molecule agonists of the p53 signaling pathway - cell viability (AID 651633; calls by dose curve; note: nearly all actives have a fitted effect of over 30% in size; note: potency is the fitted concentration of half-maximal effect)
Procedure, shortened: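 Viability counter-read: CellTiter-Glo luminescence (30 min, room temperature) in the same p53RE-bla plates. These plates had been exposed to compounds for 16 h at 37 C.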

[4] = qHTS assay for small molecules that induce genotoxicity in human embryonic kidney cells expressing luciferase-tagged ATAD5 - cell viability (AID 651634; calls by dose curve; note: nearly all actives have a fitted effect of over 25% in size)
Procedure, shortened: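 HEK293T ATAD5-luc cells, 2,000/well; compound 15.5 hr, 37C/5% CO2; CellTiter-Fluor 30 min, 37C; fluorescence read.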

[5] = qHTS assay for small molecule disruptors of the mitochondrial membrane potential - cell viability (AID 720634; calls by dose curve; note: nearly all actives have a fitted effect of over 20% in size; note: potency is the fitted concentration of half-maximal effect)
Procedure, shortened: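 Luminescence from CellTiter-Glo (ATP content) gave viability in HepG2 cells, read in the same wells as the MMP dye assay after 1 hr compound exposure at 37 C.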

[6] = qHTS assay to test for compound auto fluorescence at 590 nm (red) in HepG2 cells (AID 720674)
Procedure, shortened: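 1 hr compound incubation on HepG2 cells, 37 C, 5% CO2; plate read ex 540 nm / em 590 nm; intensities reported as Rose Bengal sodium equivalents.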

[7] = qHTS assay to test for compound auto fluorescence at 535 nm (green) in HepG2 cells (AID 720675)
[8] = qHTS assay to test for compound auto fluorescence at 460 nm (blue) in HEK293 cells (AID 720678)
Procedure, shortened: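 Auto fluorescence in the blue band was quantified as triamterene equivalency. HEK293 cells were seeded at 2,000/well, dosed after a 4-5 hr attachment, and kept overnight at 37C before the 405/460 nm reading.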

[9] = qHTS assay to test for compound auto fluorescence at 590 nm (red) in HEK293 cells (AID 720679)
Procedure, shortened: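 Autofluorescence equivalency to Rose Bengal sodium, 540/590nm, in HEK293 cells exposed overnight to 23 nL compound per well.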

[10] = qHTS assay to test for compound auto fluorescence at 535 nm (green) in HEK293 cells (AID 720680)
[11] = qHTS assay to test for compound auto fluorescence at 460 nm (blue) in HEK293 cell free culture (AID 720681)
Procedure, shortened: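 Blue fluorescence (Ex 405/Em 460 nm, triamterene-equivalent) was read immediately after pin transfer of compound or DMSO into medium (DMEM, 10% FBS) without cells.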

[12] = qHTS assay to test for compound auto fluorescence at 535 nm (green) in HEK293 cell free culture (AID 720682)
Procedure, shortened: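 No cells present: wells hold DMEM supplemented with 10% FBS, into which compound or vehicle is pinned. Green emission is then recorded (485 nm excitation, 535 nm emission) and scaled to fluorescein.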

[13] = qHTS assay to test for compound auto fluorescence at 590 nm (red) in HEK293 cell free culture (AID 720683)
Procedure, shortened: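 Red-channel autofluorescence of compounds in culture medium (DMEM, 10% FBS), no cells, measured at 540/590 nm. Rose Bengal sodium is the reference fluorophore for equivalence.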

[14] = qHTS assay to test for compound auto fluorescence at 590 nm (red) in HepG2 cell free culture (AID 720684)
Procedure, shortened: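 Cell-free; medium MEM + 10% FBS; compound or DMSO added by pintool; read Ex 540/Em 590 nm; Rose Bengal sodium as red reference fluorophore.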

[15] = qHTS assay to test for compound auto fluorescence at 460 nm (blue) in HepG2 cell free culture (AID 720685)
Procedure, shortened: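 Cell-free plates of MEM plus 10% FBS received 23 nL compound or DMSO vehicle; blue-channel (405/460 nm) intensity scored against triamterene as reference fluorophore.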

[16] = qHTS assay to test for compound auto fluorescence at 535 nm (green) in HepG2 cell free culture (AID 720686)
[17] = qHTS assay to test for compound auto fluorescence at 460 nm (blue) in HepG2 cells (AID 720687)
Procedure, shortened: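 Blue-channel autofluorescence (Ex/Em 405/460 nm, triamterene-equivalent) was measured after 1 hr compound exposure at 37 C, 5% CO2. Cells were HepG2, plated overnight at 37 C in MEM plus 10% FBS.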

[18] = target: Glucocorticoid receptor (Homo sapiens) (UniProt P04150); test: qHTS assay to identify small molecule agonists of the glucocorticoid receptor (GR) signaling pathway (AID 720691; active = well fitted activation curve with a large enough effect in the signal ratio in the repeat runs, not every such curve was filed as active; the % refers to the signal ratio; note: potency is the fitted concentration of half-maximal effect)
Procedure, shortened: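 HeLa GR-bla reporter line; cells pre-incubated 4 h, compound in DMSO 18 h at 37 C; LiveBLAzer B/G FRET substrate 2 h RT; fluorescence intensity read-out.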

[19] = target: Glucocorticoid receptor (Homo sapiens) (UniProt P04150); test: qHTS assay to identify small molecule antagonists of the glucocorticoid receptor (GR) signaling pathway (AID 720692; active = well fitted inhibition curve with a large enough effect in the signal ratio in the repeat runs, not every such curve was filed as active; the % refers to the signal ratio; note: potency is the fitted concentration of half-maximal effect)
Procedure, shortened: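 Read-out: beta-lactamase FRET substrate fluorescence, 2 h at room temperature, in HeLa cells stably carrying a GRE-driven bla reporter. Compounds were co-incubated with 5 nM dexamethasone agonist (final) for 18 h at 37 C.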

[20] = qHTS assay for small molecule disruptors of the mitochondrial membrane potential (AID 720635); note: potency is the fitted concentration of half-maximal effect
Procedure, shortened: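 Mitochondrial membrane potential tracked with Mito-MPS dye, red aggregates (ex 540/em 590 nm) against green monomers (ex 490/em 535 nm). Compound treatment 1 hr at 37C, dye 30 min in HepG2.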

Measured: Potency

Chain of Glucocorticoid receptor (Homo sapiens) (P04150 whole entry, looked up): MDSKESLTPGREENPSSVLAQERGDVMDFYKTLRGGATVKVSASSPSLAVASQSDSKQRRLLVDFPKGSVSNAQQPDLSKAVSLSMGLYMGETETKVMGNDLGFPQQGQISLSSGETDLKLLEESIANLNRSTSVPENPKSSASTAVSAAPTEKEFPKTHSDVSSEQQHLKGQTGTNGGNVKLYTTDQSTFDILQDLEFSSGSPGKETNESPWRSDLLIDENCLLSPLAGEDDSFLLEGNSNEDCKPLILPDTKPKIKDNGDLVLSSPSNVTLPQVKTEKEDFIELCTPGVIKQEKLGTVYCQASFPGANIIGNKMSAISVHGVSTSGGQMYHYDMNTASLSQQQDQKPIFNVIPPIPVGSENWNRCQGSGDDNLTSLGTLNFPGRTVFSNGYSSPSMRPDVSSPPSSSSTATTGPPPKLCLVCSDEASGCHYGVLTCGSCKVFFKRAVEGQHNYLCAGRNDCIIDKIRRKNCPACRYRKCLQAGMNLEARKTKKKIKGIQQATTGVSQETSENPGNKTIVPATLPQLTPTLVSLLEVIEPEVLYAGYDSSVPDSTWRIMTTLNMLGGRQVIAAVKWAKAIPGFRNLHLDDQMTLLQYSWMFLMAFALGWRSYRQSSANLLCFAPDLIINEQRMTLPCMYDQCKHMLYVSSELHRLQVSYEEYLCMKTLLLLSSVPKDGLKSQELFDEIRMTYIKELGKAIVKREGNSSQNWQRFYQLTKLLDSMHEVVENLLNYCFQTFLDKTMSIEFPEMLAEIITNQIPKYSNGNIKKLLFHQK

CCCN(CCC)CCc1c[nH]c2ccccc12
not listed: [20]
inactive: all other assays above

CCOC(=O)C1(c2ccccc2)CCN(CCC(C#N)(c2ccccc2)c2ccccc2)CC1
active: [1] 3.76 µM and 26.6 µM | [3] 1.88 µM and 9.44 µM | [20] 13.3 µM and 26.6 µM | [18] 60 µM
not listed: [5] | [19]
inactive: all other assays above

Clc1ccc(-c2ccc(Cl)c(Cl)c2Cl)c(Cl)c1Cl
active: [1] 58.2 µM | [3] 65.3 µM
not listed: [5] | [18] | [19] | [20]
inactive: all other assays above

CCN
not listed: [13] | [19]
inactive: all other assays above

[CH3][Hg][Cl]
active: [1] 30.5 µM | [2] 4.84 µM | [3] 24.3 µM | [5] 27.2 µM | [20] 19.3 µM
not listed: [4] | [18] | [19]
inactive: all other assays above

Cc1cc(C(C)(C)c2cc(C)c(O)c(C)c2)cc(C)c1O
active: [1] 29.6 µM | [3] 59.1 µM | [5] 29.6 µM | [20] 18.7 µM | [19] 4.74 µM
not listed: [18]
inactive: all other assays above

CC(c1ccc(O)cc1)c1ccc(O)cc1
active: [20] 25.6 µM
not listed: [18]
inactive: all other assays above

CC(C)[C@H](C(=O)O[C@H](C#N)c1cccc(Oc2ccccc2)c1)c1ccc(Cl)cc1
active: [20] 30.6 µM
not listed: [5] | [13] | [18] | [19]
inactive: all other assays above

Clc1ccc(C(c2ccccc2Cl)C(Cl)(Cl)Cl)cc1 (stereo not drawn)
active: [1] 69 µM | [3] 54.8 µM and 40.2 µM | [19] 22 µM and 20.3 µM
not listed: [5] | [18] | [20]
inactive: all other assays above

Nc1ccccc1C(=O)Oc1ccc2ccccc2c1
active: [2] 5.45 µM | [20] 61.1 µM
not listed: [5] | [9]
inactive: all other assays above

COc1cc(N)c(Cl)cc1C(=O)NC1CN2CCC1CC2 (stereo not drawn)
inactive: all assays above

CCCN(CC)CC1COC2(CCC(C(C)(C)C)CC2)O1 (stereo not drawn)
not listed: [13] | [20]
inactive: all other assays above

COC(=O)N(C(=O)N1CO[C@@]2(C(=O)OC)Cc3cc(Cl)ccc3C2=N1)c1ccc(OC(F)(F)F)cc1
active: [1] 46.9 µM | [5] 3.32 µM | [20] 13.2 µM
not listed: [18] | [19]
inactive: all other assays above

CC(C)OC(=S)S
not listed: [9] | [13] | [18] | [19] | [20]
inactive: all other assays above
